# From PubChem BioAssay
# Inconclusive results are not listed. The source made the active and inactive calls.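 The calls were made as follows: active = cell viability at or below a set limit in both duplicate runs, the limit being the all-compound median minus 4 SD (cut at about 23% in these data, passing the limit was not always enough); inconclusive = no clear call, values can overlap the other calls; inactive = the rest.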
# Experiment: growth suppression of beta-catenin knockout HCT116, pilot screen, human colon tumor cells (AID 823);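 also: 0% = wells killed by 20 µM Hyamine and 100% = untreated DMSO cell wells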
# Settings: CellTiter-Glo, 60 h, at 10 µM, hits give low values
row,SMILES,viability
1,CCOC(=O)c1ccc(NS(=O)(=O)c2ccc3c(c2)oc(=O)n3C)cc1,101% (inactive)
2,O=C(Nc1ccc2c(c1)OCCO2)NC1CCCCC1,86.8% (inactive)
3,O=C(CSc1nnnn1-c1ccccc1Cl)Nc1ccc2c(c1)OCCO2,99.4% (inactive)
4,COc1ccc(-c2nc(CSCC(=O)NCc3ccc4c(c3)OCO4)c(C)o2)cc1OC,84.7% (inactive)
5,Cc1cnc(NC(=O)CSc2nnc(COc3c(C)cccc3C)o2)s1,93.9% (inactive)
6,Cc1cccc(C2CC(c3ccccc3)Nc3nc(N)nn32)c1 (stereo not given),99.8% (inactive)
7,CCc1ccccc1N1CC23C=CC(O2)C(C(=O)O)C3C1=O (stereo not given),96% (inactive)
8,CCOC(=O)C1CCN(Cc2ccc(F)c(Br)c2)CC1,90.4% (inactive)
9,CCOc1ccccc1N1Cc2cc(C)c(C)cc2C1,63.6% (inactive)
10,CCN1CCN(C(CNC(=O)c2ccc3c(c2)OCO3)c2cccnc2)CC1 (stereo not given),104% (inactive)
11,O=C(NCCSc1c[nH]c2ccccc12)c1ccco1,102% (inactive)
12,COCCNC(=O)CN(C)S(=O)(=O)c1ccc(Br)cc1,98.7% (inactive)
13,COc1cc(C(=O)Nc2cccc(-c3nncn3C)c2)cc(OC)c1OC,91.4% (inactive)
14,CN1CCN(Cc2nc3c(c(=O)n(C)c(=O)n3C)n2Cc2ccccc2Cl)CC1,91.8% (inactive)
15,O=C(OCCN=C1NS(=O)(=O)c2ccccc21)C1CC(=O)N(c2ccc(Cl)cc2)C1 (stereo not given),107% (inactive)
16,COc1cccc2cc(C(=O)OC3CCN(C)CC3)c(=O)oc12,104% (inactive)
17,Cc1cccc(N2C(=O)CC(N3CCN(c4cccc(C(F)(F)F)c4)CC3)C2=O)c1 (stereo not given),97.3% (inactive)
18,O=c1c2ccccc2nc2n1CCN2,101% (inactive)
19,CCOC(=O)C1=C(C)Nc2nnnn2C1c1ccc(OC)c(Br)c1 (stereo not given),92% (inactive)
20,COc1ccc(-n2c(Cc3cccn3C)nnc2SCC(N)=O)cc1,97.6% (inactive)

row,SMILES,viability
1,COc1ccccc1NC(=O)CSc1nnc(Cc2cccn2C)n1-c1ccc(F)cc1,86.7% (inactive)
2,CC(=O)Nc1cccc(Oc2nc(C)cc(C)c2C#N)c1,107% (inactive)
3,COc1ccc(CNC(=O)c2ccc(CN3CCOCC3)cc2)cc1,96.4% (inactive)
4,Cc1cc(OCC(=O)NCCO)cc(C)c1Cl,99.1% (inactive)
5,COc1ccc(C)cc1S(=O)(=O)N1CCN(S(=O)(=O)c2cc(C)ccc2OC)CC1,93.8% (inactive)
6,CCCCC(NS(=O)(=O)c1ccc(OC)cc1)C(=O)O (stereo not given),99.1% (inactive)
7,CCOc1ccc(Cn2nnc(C(=O)Nc3ccc(OC)cc3OC)c2N)cc1,83.3% (inactive)
8,Cc1cc(C)c(NC(=O)CSc2nc3c(c(=O)n2C)SC(C)C3)c(C)c1 (stereo not given),85.7% (inactive)
9,COc1ccccc1N1C(=O)CCC1(C#N)c1ccccc1 (stereo not given),108% (inactive)
10,CCOc1ccc(N(CC(=O)NC2CCCC(C)C2C)S(=O)(=O)c2c(C)noc2C)cc1 (stereo not given),82.8% (inactive)
11,CCN1C(=O)c2ccccc2S(=O)(=O)c2ccc(C(=O)NCc3cccnc3)cc21,93.4% (inactive)
12,Cc1ccc(C(=O)CC2(O)C(=O)N(C)c3ccc(Br)cc32)c(C)c1 (stereo not given),71.5% (inactive)
13,CCN1CCN(C(=O)c2cn(CC)c3ccc(S(=O)(=O)N(C)C)cc3c2=O)CC1,101% (inactive)
14,COc1ccc(OC)c(NC(=O)CSc2nnc(Cc3cccn3C)n2-c2ccc(F)cc2)c1,97.1% (inactive)
15,CCOc1ccc(-c2nnc(SCC(=O)N3CCN(c4ccccc4)CC3)o2)cc1,102% (inactive)
16,COCCCN(C)C1CCN(C(=O)Nc2ccc(F)cc2)CC1,103% (inactive)
17,COc1cccc(C2CC(=O)Nc3c2c(=O)n(C)c(=O)n3C)c1OC (stereo not given),98.9% (inactive)
18,CCCC(=O)C1=C(N(C)c2ccccc2)CC(C)(C)C(C(=O)OC)C1=O (stereo not given),93.7% (inactive)
19,CC(=O)N1c2c(cc(Br)cc2S(=O)(=O)NCC2COc3ccccc3O2)CC1C (stereo not given),83.2% (inactive)
20,CCCCNC(=O)Cn1c(=O)n(C)c2ccccc21,106% (inactive)
